{"source": "PubChem BioAssay AID1508600", "about": "(Functional Genomics Laboratory (NCATS/FGL), 2020)", "note": "The whole screen tested about 53,000 sequences, of which about 3,700 (7%) were called active. Many of the other results were omitted from the sample, so actives are more common in it than they were. A number with no mark means an inactive call.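 The calls were made as follows: active = gene knockdowns whose robust z-score for IL-1 alpha signal is at least 2 or at most -2, so actives lie on both sides; inactive = the rest.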"}
{"assay": "Components of the Cytosolic LPS Sensing Pathway: Gene Identification via Genome-wide siRNA Screen", "settings": "RAW264.7 macrophages, IL-1a HTRF, actives lie on both sides, screened at 100 nM (by protocol), cells primed 5 h with Pam3CSK4 first", "from_the_text": "Non-canonical inflammasome activation by cytosolic LPS is a critical component of the host response to Gram-negative bacterial infection, however we lack a comprehensive understanding of the cellular processes that control this pathway. Here we describe a genome-wide siRNA screen to identify genes regulating the mouse macrophage IL-1 alpha response to cytosolic LPS.\nRAW264.7 cells were maintained in complete DMEM media, comprising DMEM with 4.5 g/L glucose, 10% FBS (Gemini Bio-Products, West Sacramento, CA), 2 mM Glutamine (Lonza) and 20 mM HEPES (Lonza), hereafter complete DMEM.\nThe RNAi screen was conducted in 384-well format using the Ambion Silencer Mouse Genome siRNA Library (#4391425), which consists of three unique, nonoverlapping, nonpooled siRNAs for each of 17,000 gene targets. siRNA reagents ([…]) were stamped into 384-well white flat-bottom microplates (Corning, 3570) using a Velocity11 VPrep liquid handling system (Agilent) integrated into a BioCel robotic platform (Agilent) in columns 1-22, leaving columns 23-24 empty for negative (Ambion, Negative control #1) and positive (mouse Casp4) controls, respectively. The median value of each plate's negative control column was used to normalize sample wells, and the positive control was used to assess transfection efficiency and assay performance.\nLipofectamine RNAiMAX Transfection Reagent ([…]; Invitrogen) was added in […] serum-free, antibiotic-free media to plate wells using a Thermo Scientific Matrix WellMate and Microplate Stacker. Plates were incubated for 45 min at room temperature to allow for the sufficient formation of siRNA-lipid complexes. Cells were seeded at a density of 1x10^4 cells per well in 20 microL media containing 20% (vol/vol) FBS without antibiotics. The final concentration of siRNA in each well was 100 nM. Cells were cultured for 48h at 37 degrees C in 5% CO2 before addition of […] of TLR ligand Pam3CSK4 for 5 hours. The medium was then removed, replaced with […] growth media and cell were transfected with […] of LipidA and TransIT-TKO (Mirus) for 24 hour. At the end of the LipidA treatment, […] of supernatant was transferred to a 384 Greiner Bio-one non-binding low volume plate and […] of IL-1a HTRF reagent (Cisbio, 62MIL1APEH) was added and incubated at room temperature overnight. The plates were read on an EnVision plate reader (PerkinElmer). Cell viability was measured by adding 20ul Cell Titer Glo to the original plate and running a luminescence read on the EnVision. The quantified IL-1a signal for each siRNA gene-targeted well was divided by the median of the negative control wells and multiplied by 100 to achieve a negative control normalized value for each well/siRNA. This normalized value was then used to generate a robust z-score by first taking the log of each value and then by subtracting the median and dividing by the […]."}
{"sequence": "CCUGCAAAUGAUACCACCGTT against Olfr734", "z-score": -0.402}
{"sequence": "GGUGUCCAAUUGCCCUAUCTT against Tnfrsf12a", "z-score": -1.98}
{"sequence": "GGAAACUCCGUCCCAAUUGTT against Trim68", "z-score": 1.39}
{"sequence": "CCUAAUUGUAGUAGUACUATT against Olfr117", "z-score": -0.955}
{"sequence": "GGCACAGACGGAUCAACAGTT against Clcn3", "z-score": -0.725}
{"sequence": "GGAAUUCCUUCGUUUCCUUTT against Usp2", "z-score": 1.64}
{"sequence": "GCACCCUAAUGUGAUCGCATT against Cdk19", "z-score": -1.34}
{"sequence": "GGGAAAAAGGAGAACUUCUTT against Cfap161", "z-score": -1.12}
{"sequence": "GAAACUUUGAGUCCUCCAGTT against Dop1b", "z-score": "3.22 (active)"}
{"sequence": "GGCUCCAAGCACUAAAUAATT against B130024G19Rik", "z-score": 0.168}
{"sequence": "GGCCUACUUCCUACUCAAATT against Tbx10", "z-score": -1.85}
{"sequence": "UGGGCCUUGUAGGCUUCAUTT against Rell2", "z-score": "2.3 (active)"}
{"sequence": "CCGUGUUCCGAGGAUAUGUTT against Cyp2e1", "z-score": -0.212}
{"sequence": "GGUGACAAACCGAUACUUGTT against Cope", "z-score": -0.966}
{"sequence": "GGCCUCCAAUAAAGCUCAGTT against Ttc28", "z-score": "-2.07 (active)"}
{"sequence": "GGUGAUCGUGGUGUGGAACTT against Extl2", "z-score": 0.941}
{"sequence": "GGAGCUUGCUCAGACUACUTT against Cct8", "z-score": -0.914}
{"sequence": "GGCAGAAGCCUAAAACGGUTT against Nudt2", "z-score": 0.00394}
{"sequence": "GGUUGUGGACACAUCCAAATT against Aacs", "z-score": "2.08 (active)"}
{"sequence": "GGGACAACACAUUAACUUATT against Uckl1", "z-score": 1.41}
{"sequence": "GGAAGUCAACAAUGCAUUCTT against Olfr1451", "z-score": -0.133}
{"sequence": "GCAAUAACCCAAUUCCUGATT against Phex", "z-score": 0.179}
{"sequence": "GGAAAGUUUGCACUGUAAATT against Tiam2", "z-score": -0.207}
{"sequence": "GCUUGUAUUGCUUGUCUUUTT against Olfr172", "z-score": 1.89}
{"sequence": "GGAAUGUACCCAUAAAAGUTT against Nudt19", "z-score": 0.988}
{"sequence": "GCUAAACUCCACCAAGACATT against Grid2ip", "z-score": 0.338}
{"sequence": "GCAGAAUGUCACUAAGUGCTT against Sdcbp2", "z-score": 0.271}
{"sequence": "GGCAGACAUCACAAUGGCUTT against Hemgn", "z-score": -0.201}
{"sequence": "GGCCCAUUGUUUGAGCCCATT against A530013C23Rik", "z-score": -0.961}
{"sequence": "GGCGAUGGAAAGACUGCACTT against Hus1b", "z-score": 0.311}
{"sequence": "GGUGACAGUUGUUCACAAATT against 4933405O20Rik", "z-score": -1.4}
{"sequence": "GGAGAAAGUGUCCUCUGUGTT against Olfr924", "z-score": "-2.41 (active)"}
{"sequence": "GCGACAACUUAAAGACCGGTT against Cand2", "z-score": 0.0878}
{"sequence": "GGGUGAGAUAAUUGAAAAGTT against Slc12a6", "z-score": 0.607}
{"sequence": "GGGUCCCAAACAAUAACUUTT against Aebp1", "z-score": 1.7}
{"sequence": "GGAAAGUGUUGUCAAAAGATT against Olfr125", "z-score": -0.386}
{"sequence": "GGUCCAAGAAGACAAUGCUTT against Cga", "z-score": -0.102}
{"sequence": "GGUCACGAUGUAGCACGCUTT against Mtg1", "z-score": 0.996}
{"sequence": "CCUGAAAUCCUGUAGCUACTT against Pgap3", "z-score": 1.35}
{"sequence": "GGUAAGAGGAUCCAAGGUGTT against Fam131a", "z-score": 0.0909}
{"sequence": "GGAUGAGGAUGGCUAUAAGTT against Zc3h10", "z-score": 0.585}
{"sequence": "GGGAAAGUCGUUGAAAUUUTT against Stx18", "z-score": 0.941}
{"sequence": "CCAAUCUGAAGUGCUACUATT against Trim42", "z-score": 0.368}
{"sequence": "GGAGAAAUUUAAGAAGAGUTT against Xrcc5", "z-score": 0.674}
{"sequence": "GGCAUGUAAUUUGAUGAUCTT against Mansc1", "z-score": -1.48}
{"sequence": "GGCUGGUGUAAUCGAAACATT against Ttc39c", "z-score": 0.0501}
{"sequence": "GGACUCAACUGCACUGUUGTT against Izumo4", "z-score": "-2.37 (active)"}
{"sequence": "GGUUGUGCAAGAGUAUGAATT against Nphs2", "z-score": 0.316}
{"sequence": "GGGUUCAUUUUUGGCUUUCTT against Serpina3m", "z-score": 0.0735}
{"sequence": "GGCUGUAGUUGGCUAACACTT against Slc25a28", "z-score": -0.103}
{"sequence": "GGAUGACUGUAAGUUACGGTT against Mast2", "z-score": -0.229}
{"sequence": "GCGACUUAGAAAAGAACAGTT against Ccdc58", "z-score": 1.91}
{"sequence": "GUGGGAUUCCAGUAGAAAUTT against Olfr1116", "z-score": 0.559}
{"sequence": "GGAUCUCGGGAAAAAGUUGTT against Spesp1", "z-score": 0.185}
{"sequence": "GGACGAAGAGGAGAAAGAGTT against Ccdc184", "z-score": -1.25}
{"sequence": "GGAGAUCCAGUUUUUUAACTT against Ndst1", "z-score": 0.566}
{"sequence": "GGGCAAAACACUGUCUUUCTT against Tlr5", "z-score": 1.87}
{"sequence": "GGUUUGUCAAUGAUACUAATT against Adam17", "z-score": "2.49 (active)"}
{"sequence": "CCGCCUCGUACAUGAUAUUTT against Mrgpra2b", "z-score": 0.653}
{"sequence": "CCUUCUUAUUGCUUAACCCTT against Scd3", "z-score": 0.279}
{"sequence": "GGAGUAGCUGAAUCUGAAGTT against Atp5e", "z-score": 1.57}
{"sequence": "CUUAGCUACUUCAAGGUCATT against Spink8", "z-score": 0.628}
{"sequence": "CCUCGUUACAUCCUCCCUGTT against Pold1", "z-score": -0.142}
{"sequence": "GGACAACAUUAUAGGAAAGTT against Neu3", "z-score": "2.36 (active)"}
{"sequence": "GGCGAAGUGGUUAAAAGUGTT against Ifnar1", "z-score": -0.141}
{"sequence": "GGAGCAUCUCUCCAGAUUGTT against Igsf9", "z-score": 0.567}
{"sequence": "CGGACUUGAGAGCAGAACCTT against Oit1", "z-score": "2.02 (active)"}
{"sequence": "GCCUAUUGGCCUGAUAUGUTT against Gpr141b", "z-score": 0.173}
{"sequence": "GGCCUUUCAUGAAAGCUCATT against Ublcp1", "z-score": "-3.07 (active)"}
{"sequence": "GGCAAACUCGGGUAUACACTT against Mybpc1", "z-score": 0.394}
{"sequence": "GGGAAUAAUCUACAAGCCATT against Ccdc121", "z-score": 1.92}
{"sequence": "GGAUAACUCUUUCAAAGACTT against Lrit2", "z-score": 0.768}
{"sequence": "GCAUGAUUACCCAUUUCAATT against Tax1bp1", "z-score": 0.334}
{"sequence": "GAUGAUCUUUUGGAUGAACTT against Spem2", "z-score": -0.51}
{"sequence": "GGACAAAAACAAAUGUGAGTT against 4933417A18Rik", "z-score": "-2.43 (active)"}
{"sequence": "GGAAGUCCAUCUCUUUUGCTT against Olfr56", "z-score": 0.213}
{"sequence": "GCUGAUGUCUCAACCUAGATT against Zkscan2", "z-score": -1.72}
{"sequence": "GGAAAUAUCCAAGAAUCCCTT against Bbs4", "z-score": -0.0724}
{"sequence": "CGCCUACUGCUUCAGGAUATT against Cgrrf1", "z-score": 1.27}
{"sequence": "GCGACUCACUAUUUGGGCATT against Ell3", "z-score": 0.471}
{"sequence": "GGUGGUAAUUUUUCUCAGATT against Agxt2", "z-score": -1.74}
{"sequence": "GCAAUGCAUGAAGACUCGUTT against Ecsit", "z-score": 0.835}
{"sequence": "GAAGUUCAAUGGAGAAGACTT against Arl2", "z-score": -0.825}
{"sequence": "CCAGGAUCCUGUUUCUGACTT against AF067061", "z-score": "2.19 (active)"}
{"sequence": "GGUAUUCUAUAAGCUCCUUTT against Dennd1a", "z-score": "-2.07 (active)"}
{"sequence": "GCUCUCUAUAGGAUAAUGGTT against Vwa5b2", "z-score": -1.86}
{"sequence": "GGUAAAGACAAGAUUAAAGTT against Cyp39a1", "z-score": -0.308}
{"sequence": "GGGUUCUAGGUUGUUUAUGTT against C2cd4c", "z-score": -1.74}
{"sequence": "GCUACAUACCCAAAUACAUTT against Trpc4ap", "z-score": "2.1 (active)"}
{"sequence": "GGAUUCAUCAUCUACCCGGTT against C1ql4", "z-score": -1.08}
{"sequence": "CCUUACAUGUUGACUACCCTT against Rnase13", "z-score": 0.403}
{"sequence": "GGGUUUAGAAAGAUGAAUGTT against Tbcel", "z-score": -0.189}
{"sequence": "GGAAUUUGAUUCUCUGCCUTT against Zfp646", "z-score": "2.96 (active)"}
{"sequence": "CCUUCUACCUACUUAUUGGTT against Tomm70a", "z-score": 0.178}
{"sequence": "GGUUUUCUAUGGAAGAGAUTT against Igdcc4", "z-score": 0.835}
{"sequence": "GGUAAAGACUGGAUGGCUATT against Art5", "z-score": "2.14 (active)"}
{"sequence": "GGCUCUCUUCGGGAAUACUTT against Tmem234", "z-score": 1.22}
{"sequence": "GGAUCGUAGAACACCCUUCTT against Robo2", "z-score": -0.00164}
{"sequence": "GCAGGUUUAACAACUUACUTT against Dmgdh", "z-score": "3.07 (active)"}
{"sequence": "CGUGAUGCUGUAAAUAGUUTT against AI606181", "z-score": -0.485}
{"sequence": "GGUUAUGCAUUACUCUCUUTT against Prkdc", "z-score": 0.0207}
{"sequence": "GAUCUGGUAUGUUUGUGACTT against Olfr1414", "z-score": -1.14}
{"sequence": "GCAGAGAUACCUAUCAAAGTT against Angptl4", "z-score": 1.16}
{"sequence": "CCCUUAGGGAGUGCUGUGATT against Gc", "z-score": -1.85}
{"sequence": "CGGGUGAGUGGAAAAACCATT against Atg9b", "z-score": -0.282}
{"sequence": "GGUCUUACGCAAAACGGUCTT against Csf1r", "z-score": "2.86 (active)"}
{"sequence": "CGGGAAAGAGAUCAUCCCUTT against Nr1i2", "z-score": "-3.3 (active)"}
